Test results taken from publication PMC4336329 (PLoS ONE, 2015).
In all, about 310,000 compounds went through this assay and about 2,200 (0.71%) showed an effect of 50% or more. The effect is printed as a negative number. The sample holds strong results, similar compounds and a random draw of the others, so the mix is not that of the screen.

Each compound was assayed against human ether-à-go-go-related gene (hERG) potassium channel (human, UniProt Q12809) (assay: primary screen, population patch clamp on CHO cells stably expressing hERG; higher = less effect of the substance).
Chain of human ether-à-go-go-related gene (hERG) potassium channel (Q12809 whole entry, looked up): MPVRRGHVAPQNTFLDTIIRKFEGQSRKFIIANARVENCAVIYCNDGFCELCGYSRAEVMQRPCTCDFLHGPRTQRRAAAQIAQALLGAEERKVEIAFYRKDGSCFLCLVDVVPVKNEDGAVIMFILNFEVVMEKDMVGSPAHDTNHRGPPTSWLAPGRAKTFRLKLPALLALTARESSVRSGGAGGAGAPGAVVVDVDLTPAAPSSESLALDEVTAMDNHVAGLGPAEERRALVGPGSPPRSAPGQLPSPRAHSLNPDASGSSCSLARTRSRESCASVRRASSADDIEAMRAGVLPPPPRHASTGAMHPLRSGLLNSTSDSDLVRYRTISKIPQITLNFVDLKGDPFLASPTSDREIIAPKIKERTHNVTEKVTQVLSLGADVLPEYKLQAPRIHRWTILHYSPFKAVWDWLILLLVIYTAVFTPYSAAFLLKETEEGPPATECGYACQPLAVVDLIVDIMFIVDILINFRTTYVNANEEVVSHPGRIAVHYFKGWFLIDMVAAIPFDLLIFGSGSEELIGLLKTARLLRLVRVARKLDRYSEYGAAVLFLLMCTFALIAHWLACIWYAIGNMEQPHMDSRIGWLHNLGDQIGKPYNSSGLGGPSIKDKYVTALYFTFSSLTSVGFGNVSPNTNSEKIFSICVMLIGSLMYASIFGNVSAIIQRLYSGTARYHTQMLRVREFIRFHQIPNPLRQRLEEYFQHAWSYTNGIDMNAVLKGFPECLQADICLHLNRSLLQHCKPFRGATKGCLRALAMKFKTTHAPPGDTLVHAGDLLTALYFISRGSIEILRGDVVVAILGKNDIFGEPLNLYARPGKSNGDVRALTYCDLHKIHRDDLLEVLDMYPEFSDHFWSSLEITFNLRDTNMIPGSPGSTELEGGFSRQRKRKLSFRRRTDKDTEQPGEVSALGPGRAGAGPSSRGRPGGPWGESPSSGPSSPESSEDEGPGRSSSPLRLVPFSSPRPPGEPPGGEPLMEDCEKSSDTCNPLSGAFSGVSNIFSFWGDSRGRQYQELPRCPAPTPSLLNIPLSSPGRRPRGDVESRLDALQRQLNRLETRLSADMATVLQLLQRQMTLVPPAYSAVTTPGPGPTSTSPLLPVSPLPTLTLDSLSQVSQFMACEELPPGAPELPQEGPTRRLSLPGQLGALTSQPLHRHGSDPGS

Row | Compound | hERG current change (%, negative = inhibition) at 1uM [%]
1 | O=c1nc2ccccc2c2n1CC(CN1CCN(c3ccccc3F)CC1)N2 (centres unmarked) | -20.7
2 | CCOC(=O)C1(CCc2ccccc2)CCN(Cc2ccc(OC)cc2)CC1 | -86.9
3 | CCN(CC)c1ccc(/C=N/NC(=O)CNC(=O)c2ccccn2)cc1 | -7.85
4 | CC(=O)c1ccc2c(c1)OCCOCCOc1ccccc1OCCOCCO2 | -82.5
5 | Cc1cc(Cl)cc(Cl)c1CNc1c([N+](=O)[O-])c(=O)oc2ccccc12 | 7.59
6 | COc1cc(C(CCN2CCCCC2)c2c(OC)cc(OC)c3c(-c4ccccc4)cc(=O)oc23)cc(OC)c1OC (centres unmarked) | -12
7 | c1ccc2c(N3CCCC3)nc(-c3ccncc3)nc2c1 | 1.09
8 | CCN1/C(=C/c2ccc3cccc(C)c3[n+]2CC)Sc2ccccc21.[I-] | -76.4
9 | COc1ccc(Cl)cc1C(=O)Nc1ccccc1N1CCN(C(=O)C(C)C)CC1 | -19.6
10 | CCOC(=O)C1CCN(c2ccc(Cl)nn2)CC1 | 0.0696
11 | CCOC(=O)C1(CCOc2ccccc2)CCN(Cc2ccc(-n3cccn3)cc2)CC1 | -37.8
12 | Cc1ccc(S(=O)(=O)N(C)C)cc1NC(=O)COC(=O)C1CCN(S(=O)(=O)c2cccs2)CC1 | -58.4
13 | O=C(N/N=C1\CCCc2ccccc21)c1cccc(Br)c1 | 9.96
14 | CN1CCN(CC(=O)Nc2c(C(=O)C3CC3)oc3ccccc23)CC1 | -16.9
15 | COc1ccc(NC(=S)Nc2ccc(OC)cc2OC)c(OC)c1 | 17.8
16 | Cc1ccc2nc3c(cc(C(=O)NCCc4ccccc4)c(=N)n3CCCN3CCOCC3)c(=O)n2c1 | -77.5
17 | CC1CN(CCOc2ccc([N+](=O)[O-])cc2)CC(C)O1.O=C(O)C(=O)O (centres unmarked) | -13.6
18 | Cc1nc(SC2CCOC2=O)c2c(C)c(C)sc2n1 (centres unmarked) | 4.94
19 | Cc1cc(Br)c2nc3c(c(C(=O)O)c2c1)CCCCC3 | 7.18
20 | CC(=O)N1CCN(Cc2nc3cc(NC(=O)Nc4ccccc4)ccc3n2C)CC1 | 15.5
21 | COc1ccc(C(=O)N2CCN(Cc3ccccn3)CC2)cc1.O=C(O)C(=O)O | 3.65
22 | COc1ccc(CN2CCNC(=O)C2CC(=O)N(C)CCC2CCOCC2)cc1OC (centres unmarked) | 13.7
23 | O=C1CC2(CCN(C(=O)C3CC(=O)N(c4ccccc4)C3)CC2)Oc2ccccc21 (centres unmarked) | -51.5
24 | Cc1ccc(NC(=O)c2cc(C)on2)cc1 | 6.42
25 | O=C(NC(Cc1c[nH]c2ccccc12)C(=O)N1CCOCC1)c1cccs1 (centres unmarked) | 11.2
26 | CCc1ccc(CNC(=O)Cn2nc(-c3ccccc3)ccc2=O)cc1 | 8.46
27 | Cc1nc(C)c(C(=O)Nc2nc3c(C)cccc3s2)o1 | -4.12

Row | Compound | hERG current change (%, negative = inhibition) at 1uM [%]
28 | CCCn1c(N)c(C(=O)CN(C)CC(=O)Nc2ccc(F)cc2)c(=O)[nH]c1=O | -20
29 | N#Cc1ccccc1CSc1ccc(-c2nc3ccccc3[nH]2)cn1 | 16.2
30 | OCC1(Cc2ccccc2)CCCN(C2CCCC2)C1 (centres unmarked) | -3.43
31 | COc1ccc(C2(c3cccc(O)c3OC)CCN(C(C)=O)CC2)cc1O | 17.8
32 | COc1ccc(C2=CSC3=NCCN23)cc1[N+](=O)[O-] | 2.48
33 | O=C(NCCc1cccc(Cl)c1)c1cc2ccccc2oc1=O | 12.5
34 | COc1ccc(CN2CCN(Cc3ccc(C)cc3)CC2)c(OC)c1.O=C(O)C(=O)O | -18.9
35 | O=[N+]([O-])c1ccc(N2CCN(c3cccc(Cl)c3)CC2)cn1 | -59.8
36 | COc1ccc(CC2(CO)CCN(Cc3ccncc3)CC2)cc1 | 7.36
37 | CC[n+]1c(/C=C/Nc2ccccc2)sc2ccccc21.[I-] | -62.8
38 | COc1ccc(CCNC(=O)c2cc3c(=O)n4ccccc4nc3n(CCCN3CCOCC3)c2=N)cc1OC | -39.4
39 | CCCn1nnnc1NCc1ccc(N2CCCC2)cc1 | -1.22
40 | Cc1cccn2c(=O)c3cc(C(=O)NCC4CCCO4)c(=N)n(C4CCCCC4)c3nc12 (centres unmarked) | -83.7
41 | OC1(c2cccc(C(F)(F)F)c2)CCN(CCN2CCCCC2)CC1 | 16.2
42 | COc1ccccc1N1CCN(C(=O)C(OC(C)=O)c2ccccc2)CC1 (centres unmarked) | 11.8
43 | CC(C)CN(CC(C)C)CC(O)COc1ccc([N+](=O)[O-])cc1.Cl (centres unmarked) | -52.1
44 | CCC(=O)N1CCN(CCN=CC2=C(O)CC(c3cccs3)CC2=O)CC1 (centres unmarked) | 9.17
45 | COc1ccc(Cl)cc1NC(=O)C(C)N1CCN(C/C=C/c2ccccc2)CC1.O=C(O)C(=O)O (centres unmarked) | -14.3
46 | CCN1CCN(C(c2ccc(OC)cc2)c2nnnn2Cc2ccc3c(c2)OCO3)CC1.Cl (centres unmarked) | -17.4
47 | O=C(CSc1nc2c(cnn2-c2ccc(F)cc2)c(=O)[nH]1)N1CCCCCC1 | 11
48 | Cc1cccc([C@@H]2[C@@H]3C(=O)N(Cc4ccccc4)C(=O)[C@@H]3[C@]3(Cc4ccccc4)C(=O)N(c4cccc(F)c4)C(=O)N23)c1 | 9.13
49 | O=S(=O)(Nc1cc(Sc2cccc3cccnc23)c(O)c2ccccc12)c1ccc(F)cc1 | 13.4
50 | O=C(CSc1nnc(-c2ccc(Cl)cc2)n1Cc1ccco1)NCc1ccc2c(c1)OCO2 | -51.6
51 | O=S(=O)(Nc1nc(-c2ccccc2)cs1)c1cccc(C(F)(F)F)c1 | 10.5
52 | Cc1cc(N2CCN(C(c3ccccc3)c3ccccc3)CC2)n2ncnc2n1 | 8.18
53 | COc1ccccc1N1CCN(Cc2ccccc2)CC1.O=C(O)C(=O)O | 6.85
